Several values for one entry are separate records, joined by “and”; a condition that tells them apart may be missing. Equal values may be shown once. Inconclusive results are not listed. A call without a number means that no potency is given here. Values without a mark were called inactive. Activity calls are given as the source filed them. Calls come from the whole dose curve; as a rule, active = well fitted curve in the direction sought with a large enough effect; inconclusive = small, poorly fitted or top-dose-only effect, or another doubt; inactive = no such curve, though single readings can be large; an effect the other way counts as inactive or inconclusive.

Sequence of Cellular tumor antigen p53 (Homo sapiens) (P04637 whole entry, looked up): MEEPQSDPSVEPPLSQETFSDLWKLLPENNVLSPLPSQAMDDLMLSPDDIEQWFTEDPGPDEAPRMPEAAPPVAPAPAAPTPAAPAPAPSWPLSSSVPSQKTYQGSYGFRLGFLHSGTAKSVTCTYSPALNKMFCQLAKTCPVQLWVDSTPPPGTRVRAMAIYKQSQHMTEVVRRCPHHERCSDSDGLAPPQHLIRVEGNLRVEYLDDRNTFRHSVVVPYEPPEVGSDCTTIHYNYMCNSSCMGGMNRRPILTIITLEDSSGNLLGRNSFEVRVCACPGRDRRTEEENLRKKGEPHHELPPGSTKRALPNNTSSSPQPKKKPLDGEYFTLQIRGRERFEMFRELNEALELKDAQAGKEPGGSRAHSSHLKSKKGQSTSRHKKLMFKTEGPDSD

For the first test, the target named is Cellular tumor antigen p53 (Homo sapiens) (UniProt P04637). In words: Primary qHTS for small molecule compounds that upregulate eGFP-tagged delta133p53alpha (in N-terminal) cells. (AID 2060322).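 For activation: cells pre-induced with doxycycline then dosed without doxycycline.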 Note: nearly all actives have a fitted effect of over 75% in size. Note: potency is the fitted concentration of half-maximal effect. The conditions noted are these: NCI-H358 eGFP-delta133p53alpha fluorescence, 24 h; activation: active compounds read high. The essentials:
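NCI-H358 cells pre-induced 24 h with 10 ng/ml doxycycline for eGFP-delta133p53alpha, plated dox-free and exposed 24 h at 37C to titrated compounds. Fixed, Hoechst-stained; gated GFP peak intensity by laser scanning cytometry, normalized to DMSO (0%) and 57.5 uM 5-azacytidine (100%).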
In the case of `C[C@H]1CN(C[C@H](Cc2ccccc2)C(=O)NCC(=O)O)CC[C@@]1(C)c1cccc(O)c1`, the activation is 7.64%.
Consider `CC(C)(C)NC(=O)Nc1cccc(Nc2ncc(F)c(NC(C)(C)CO)n2)c1`, for which the activation was -4.76% and -4.3%.
Regarding `O=C(NCC(=O)N1CC[C@H](NC2CCC(O)(c3ccc(-c4ncccn4)cn3)CC2)C1)c1cccc(C(F)(F)F)c1` (stereo partly drawn), the activation is 5.25%.
On the same count and under the same terms, in the case of `C[C@]12CC[C@H](O)CC1=CCC1C2CC[C@]2(C)C(n3cnc4ccccc43)=CCC12` (stereo partly drawn) it was 20.1% and 28.6%; in that of `NS(=O)(=O)OC[C@@H]1C[C@@H](n2ccc3c(N[C@H]4CCc5ccccc54)ncnc32)C[C@@H]1O`, -7.64% and -2.39%; in that of `NCC(=O)Nc1ccc(-n2nc(C(F)(F)F)cc2-c2ccc3c(ccc4ccccc43)c2)cc1`, -7.41%.
Turning to `Cc1cc(-c2ncc(CC(=O)Nc3ccc(-c4cnccn4)cn3)cc2C)ccn1`, the activation is -9.46% and -6.68%.
For `COc1ccc2cc(OCC3(C(=O)O)CN(C(=O)c4ccc(F)cc4)C3)ccc2c1`, the activation is 2.86%.
Take `COc1ccc(N(C)c2nc(C)nc3ccccc23)cc1`: the activation was 0.477%.
As for `NC(=O)c1cccc2cn(-c3ccc([C@@H]4CCCNC4)cc3)nc12`, the activation was 20.3% and 6.68%.
Still for that read-out and setting: in the case of `COc1ccc2c(OCc3nnc4ccc(-c5ccccc5)nn34)ccnc2c1` it was -0.776% and -8.11%.
For the molecule `Cc1cc(OCc2nnc(SC3CCCC3)n2-c2cccnc2)ccc1-c1ccc(S(C)(=O)=O)cc1`, the Potency was 6.75 µM (active).
In the case of `CNC(=O)c1ccc(-c2cnc3ncc(Cc4ccc5ncccc5c4)n3n2)cc1F`, the activation was -4.61% and -7.16%.
Take `COCCOc1ccc(N2CCN(CCn3ncc4c3nc(N)n3nc(-c5ccco5)nc43)CC2)cc1`: the activation was 6.21%.
The same measure, in the same setting: in the case of `COC(=O)N(C)c1c(N)nc(-c2nn(Cc3ccccc3F)c3ncccc23)nc1N` it was -15.8%; in that of `Cn1c(CNc2ccc(C(=N)N)cc2)nc2cc(C(=O)N(CCC(=O)O)c3ccccn3)ccc21`, 22.7% and -0.477%; in that of `CN1CC[C@@H](NC(=O)Nc2ccc(C#N)cc2)C[C@@H]1c1nc2ccccc2[nH]1`, -0.477%.
In the case of `COc1cccc(Nc2c(C(N)=O)cnc3c(C)cc(S(=O)(=O)c4cccc(C(=O)N(C)C)c4)cc23)c1`, the activation was 11.1% and -9.07%.
For the molecule `CC(C)(N)C(=O)N[C@H](COCc1ccccc1)C(=O)N1CCC2(CC1)CN(S(C)(=O)=O)c1ccccc12`, the activation is 18.6% and 11%.
With `COc1ccc(-n2c(SCCCN3C(=O)c4cccc5cccc(c45)C3=O)nnc2-c2ccncc2)cc1`, the activation is -13.4%.
Take `COc1cccc2c(NCc3ccccc3)nc(-n3c(N)nc4ccccc43)nc12`: the activation was -21.2%.
Still for that read-out and setting: then `COC(=O)Nc1nc2ccc(C(=O)c3ccc(F)cc3)cc2[nH]1`, with 8.15% and 21.5%.
`COc1cc2c(cc1OC)CN(CCc1ccc(NC(=O)c3cccc4c(=O)c5cccc(OC)c5[nH]c34)cc1)CC2`: the activation was -17.9%.
With `Cc1cccc(-c2nn3c(c2-c2ccnc4ccc(C(N)=O)cc24)CCC3)n1`, the activation was -7.16%.
As for `COc1ccc(-n2nc(C(N)=O)c3c2C(=O)N(c2ccc(N4CCCCC4=O)cc2)CC3)cc1`, the activation is 22.9% and -7.16%.
On to `CC(C)OC(=O)C1=CN(C(=O)c2ccc(F)c(F)c2)CC(C)(C)c2c1[nH]c1ccccc21`, for which the activation is -3.85% and 0.955%.
Take `CCCCNc1ncc(-c2ccc(CN3CCOCC3)cn2)c(NC2CCC(O)CC2)n1` (stereo not drawn): the activation is -4.77%.
For `Cc1nnc(C(C)C)n1C1CC2CCC(C1)N2CC[C@H](NC(=O)C1CCC(F)(F)CC1)c1ccccc1` (stereo partly drawn), the activation is -6.68%.

The next test has as its target Aldehyde dehydrogenase, mitochondrial (Homo sapiens) (UniProt P05091). In words: qHTS for Inhibitors of the Aldehyde Dehydrogenase Family (ALDH2) Primary screen (AID 2061308). Note: nearly all actives have a fitted effect of over 55% in size. To be noted: ALDH2 enzyme inhibition qHTS, 1536-well; series mostly up to 56 µM.
As to `CCN(CCO)CCCC(C)Nc1ccnc2cc(Cl)ccc12` (stereo not drawn), the activity change, negative = inhibition was 2.52% [at 5.59 µM].
Turning to `CCCCc1oc2ccc(NS(C)(=O)=O)cc2c1C(=O)c1ccc(OCCCN(CCCC)CCCC)cc1`, the Potency result was “inactive”.
On to `Cn1cncc1C(N)(c1ccc(Cl)cc1)c1ccc2c(c1)c(-c1cccc(Cl)c1)cc(=O)n2C` (stereo not drawn), for which the Potency entry is “inactive”.
With `CC(C)(C)c1cc(C(=O)O)c(NC(=O)Nc2ccc3[nH]ncc3c2)s1`, the Potency result was “inactive”.
Take `O=C(c1cc(Cc2n[nH]c(=O)c3ccccc23)ccc1F)N1CCN(C(=O)C2CC2)CC1`: the Potency entry was “inactive”.
As to `CCC(CC)C(c1ccc(Nc2nc3ccccc3s2)cc1)n1cncn1` (stereo not drawn), the Potency entry was “inactive”.
For the molecule `Cc1cc(C(=O)N2CCN(c3cccc(Cl)c3)CC2)n(-c2ccccc2)n1`, the Potency result is “inactive”.
Same read-out and setting: in the case of `COc1ccc(CCC(=O)Nc2nc3ccc(Cl)cc3s2)cc1OC` it was “inactive”.
Take `CNC(=O)c1cccc(-c2ccc3c(N4CCOC[C@@H]4C)nc(N4CCOC[C@@H]4C)nc3n2)c1`: the Potency result is “inactive”.
The same measure, in the same setting: then `Clc1cccc(-n2nnnc2NCc2ccccc2Oc2ccccn2)c1Cl`, with “inactive”; and `O=C(C(c1ccccc1)c1ccccc1)N1CCN(CC(O)COc2cccc3ncccc23)CC1` (stereo not drawn), with “inactive”; and `OC[C@H]1O[C@@H](Oc2cc(O)cc(/C=C/c3ccc(O)cc3)c2)[C@H](O)[C@@H](O)[C@@H]1O`, with “inactive”.
For the molecule `C[C@H]1CN(C[C@H](Cc2ccccc2)C(=O)NCC(=O)O)CC[C@@]1(C)c1cccc(O)c1`, the Potency entry is “inactive”.
The same measure, in the same setting: in the case of `CC(C)(C)NC(=O)Nc1cccc(Nc2ncc(F)c(NC(C)(C)CO)n2)c1` it was “inactive”.
Still for that read-out and setting: in the case of `O=C(NCC(=O)N1CC[C@H](NC2CCC(O)(c3ccc(-c4ncccn4)cn3)CC2)C1)c1cccc(C(F)(F)F)c1` (stereo partly drawn) it was “inactive”.
On the same count and under the same terms, in the case of `C[C@]12CC[C@H](O)CC1=CCC1C2CC[C@]2(C)C(n3cnc4ccccc43)=CCC12` (stereo partly drawn) it was “inactive”; in that of `NS(=O)(=O)OC[C@@H]1C[C@@H](n2ccc3c(N[C@H]4CCc5ccccc54)ncnc32)C[C@@H]1O`, “inactive”; in that of `NCC(=O)Nc1ccc(-n2nc(C(F)(F)F)cc2-c2ccc3c(ccc4ccccc43)c2)cc1`, “inactive”.
With `Cc1cc(-c2ncc(CC(=O)Nc3ccc(-c4cnccn4)cn3)cc2C)ccn1`, the Potency result is “inactive”.
With `COc1ccc2cc(OCC3(C(=O)O)CN(C(=O)c4ccc(F)cc4)C3)ccc2c1`, the Potency result is “inactive”.
Same read-out and setting: then `COc1ccc(N(C)c2nc(C)nc3ccccc23)cc1`, with “inactive”; and `NC(=O)c1cccc2cn(-c3ccc([C@@H]4CCCNC4)cc3)nc12`, with “inactive”.
Turning to `COc1ccc2c(OCc3nnc4ccc(-c5ccccc5)nn34)ccnc2c1`, the Potency entry was “inactive”.
Regarding `Cc1cc(OCc2nnc(SC3CCCC3)n2-c2cccnc2)ccc1-c1ccc(S(C)(=O)=O)cc1`, the Potency entry was “inactive”.
For `CNC(=O)c1ccc(-c2cnc3ncc(Cc4ccc5ncccc5c4)n3n2)cc1F`, the Potency result was “inactive”.
As for `COCCOc1ccc(N2CCN(CCn3ncc4c3nc(N)n3nc(-c5ccco5)nc43)CC2)cc1`, the Potency result is “inactive”.
Turning to `COC(=O)N(C)c1c(N)nc(-c2nn(Cc3ccccc3F)c3ncccc23)nc1N`, the Potency result was “inactive”.
On to `Cn1c(CNc2ccc(C(=N)N)cc2)nc2cc(C(=O)N(CCC(=O)O)c3ccccn3)ccc21`, for which the Potency entry is “inactive”.
For the molecule `CN1CC[C@@H](NC(=O)Nc2ccc(C#N)cc2)C[C@@H]1c1nc2ccccc2[nH]1`, the Potency result is “inactive”.
In the case of `COc1cccc(Nc2c(C(N)=O)cnc3c(C)cc(S(=O)(=O)c4cccc(C(=O)N(C)C)c4)cc23)c1`, the Potency result was “inactive”.
With `CC(C)(N)C(=O)N[C@H](COCc1ccccc1)C(=O)N1CCC2(CC1)CN(S(C)(=O)=O)c1ccccc12`, the Potency result was “inactive”.
On the same count and under the same terms, in the case of `COc1ccc(-n2c(SCCCN3C(=O)c4cccc5cccc(c45)C3=O)nnc2-c2ccncc2)cc1` it was “inactive”.
For `COc1cccc2c(NCc3ccccc3)nc(-n3c(N)nc4ccccc43)nc12`, the Potency result was “inactive”.
Still for that read-out and setting: in the case of `COC(=O)Nc1nc2ccc(C(=O)c3ccc(F)cc3)cc2[nH]1` it was “inactive”.
`COc1cc2c(cc1OC)CN(CCc1ccc(NC(=O)c3cccc4c(=O)c5cccc(OC)c5[nH]c34)cc1)CC2`: the Potency result is “inactive”.
`Cc1cccc(-c2nn3c(c2-c2ccnc4ccc(C(N)=O)cc24)CCC3)n1`: the Potency result is “inactive”.
The same measure, in the same setting: then `COc1ccc(-n2nc(C(N)=O)c3c2C(=O)N(c2ccc(N4CCCCC4=O)cc2)CC3)cc1`, with “inactive”; and `CC(C)OC(=O)C1=CN(C(=O)c2ccc(F)c(F)c2)CC(C)(C)c2c1[nH]c1ccccc21`, with “inactive”; and `CCCCNc1ncc(-c2ccc(CN3CCOCC3)cn2)c(NC2CCC(O)CC2)n1` (stereo not drawn), with “inactive”.
The same measure, in the same setting: then `Cc1nnc(C(C)C)n1C1CC2CCC(C1)N2CC[C@H](NC(=O)C1CCC(F)(F)CC1)c1ccccc1` (stereo partly drawn), with “inactive”.
